The whole screen tested about 63,000 compounds, of which about 1,100 (1.7%) were called active.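 How the source made its calls: active means compounds whose percent cytotoxicity in the single-dose primary screen, scaled between solvent and toxic-drug controls, exceeds 50; inactive means the rest.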 Only a selection was taken, and actives are over-represented in it overall. Results with a measured potency or affinity are listed apart.
assay: viability loss of HPDE-C7K cells – cell-based, fluorescence, HTS, primary screen (AID 431); conditions: HPDE-C7K KRASV12 cells, Alamar Blue viability, 48 h; at 10 µM; stronger effect = higher value;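 further: 0% = DMSO solvent wells and 100% = doxorubicin-treated wells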

Row | Compound | cytotoxicity
1 | CCOC(=O)c1c(N)sc(C(=O)N2CCOCC2)c1C | -10.1% (inactive)
2 | O=C(Nc1ccc(-c2nc3ccccc3o2)cc1)C1CCCO1 (stereo not given) | 5.9% (inactive)
3 | COC(=O)c1sccc1NC(=O)c1ccncc1 | 5.9% (inactive)
4 | COc1ccc(S(=O)(=O)N(CC(=O)O)c2ccccc2)cc1 | 8.5% (inactive)
5 | C=CCn1c(N)c(C(=O)NCc2ccco2)sc1=S | 7.1% (inactive)
6 | COC(=O)c1[nH]c2ccccc2c1NC(=O)CN1CCN(c2cccc(Cl)c2)CC1 | 7.8% (inactive)
7 | COc1ccc(OC)c(Nc2nc(-c3sc(N)nc3C)cs2)c1 | 37.6% (inactive)
8 | Clc1ccc(COn2nnc3ccccc32)c(Cl)c1 | 0.9% (inactive)
9 | Cc1c(C(=O)OC(C)C)[nH]c2c1C(=O)CCC2 | 18% (inactive)
10 | CCc1ccc(NC(=O)CSC2=C(C#N)C(c3ccco3)C3=C(CCCC3=O)N2)cc1 (stereo not given) | 8.2% (inactive)
11 | O=C(O)C1C2C=CC3(CN(Cc4ccccn4)C(=O)C13)O2 (stereo not given) | 76.1% (active)
12 | COc1cccc(C2=CC(c3cccc(OC)c3OC)n3nnnc3N2)c1 (stereo not given) | 58.1% (active)
13 | O=C(c1ccco1)N1CCN(C(=O)c2cc(-c3ccncc3)nc3ccc(Br)cc23)CC1 | 1.3% (inactive)
14 | CCCS(=O)(=O)N1CCCC(C(=O)NCCc2ccc(Cl)cc2)C1 (stereo not given) | -3.4% (inactive)
15 | O=C(c1cccc(Cl)c1)N1CCN(c2ccccn2)CC1 | -21.5% (inactive)
16 | CCOC(=O)N1CCN(c2c(N3CC=C(c4ccccc4)CC3)c(=O)c2=O)CC1 | -2.9% (inactive)
17 | CCC(C)(C)n1nnnc1C(c1cc2ccc(C)cc2[nH]c1=O)N(Cc1cccnc1)Cc1ccco1 (stereo not given) | 14.1% (inactive)
18 | CCOC(=O)/C=C1\SCC(=O)N1Cc1nnc(-c2ccccc2Br)o1 | -23.5% (inactive)
19 | COc1ccc(-n2nnnc2SCC(N)=O)cc1 | -7.1% (inactive)
20 | O=C1Nc2ccccc2C12OCC(COc1ccc(Cl)cc1)O2 (stereo not given) | 36.3% (inactive)
21 | O=C1CC(c2ccco2)CC(O)=C1C=Nc1cc(Cl)ccc1O (stereo not given) | 75.8% (active)
22 | O=C(Nc1ccccn1)c1ccc2ccccc2n1 | -3.6% (inactive)
23 | Clc1ccc(-c2nnc(-c3ccccc3Cl)o2)cc1 | 13.7% (inactive)
24 | O=C(Nc1ccccc1N1CCCC1)c1ccc(Br)o1 | -3.3% (inactive)
25 | C=CCOc1nc2c(c(=O)n(C)c(=O)n2C)n1Cc1ccc(Cl)cc1 | 64.6% (active)
26 | Cc1nc(-c2ccc3c(c2)OCO3)cs1 | -26.4% (inactive)
27 | C[C@]12CC[C@@H]3c4ccc(OC(=O)c5ccccc5)cc4CC[C@H]3[C@@H]1CC[C@@H]2O | 54.4% (active)
28 | c1ccc(-c2nc(NCCCN3CCOCC3)c3ccccc3n2)cc1 | 5.9% (inactive)
29 | Cc1ccccc1-c1noc(-c2ccc(O)cc2)n1 | 29.6% (inactive)
30 | CN(CC(=O)Nc1ccccc1Cl)C(=O)COC(=O)CNC(=O)c1ccc(Br)o1 | -18.6% (inactive)

From PubChem BioAssay AID431 (Sanford-Burnham Center for Chemical Genomics, 2006)
